“And” between values parts separate entries of the source, which are not always exact repeats. Equal entries are not always repeated. Results filed as inconclusive are left out. Where a call stands in place of a potency, no number is given. More than one record can exist for a structure, and the calls need not agree. The source made the active and inactive calls. Unless noted, the call rests on the fitted dose curve; in most records, active means well fitted curve in the direction sought with a large enough effect in the repeat runs; inconclusive means weak or mixed curves; inactive means no such curve, though single readings can be large; an effect the other way counts as inactive or inconclusive.
Assays:
[1] = qHTS assay to identify small molecule agonists of the sonic hedgehog signaling (Shh) pathway (AID 1259368; calls by dose curve;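 further: NIH/3T3-derived 3T3Gli1-Luc cells carrying a stable Gli1-driven firefly luciferase reporter; series mostly up to about 92 µM; nearly all actives have a fitted effect of over 15% in size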)
In short: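 NIH/3T3-derived 3T3Gli1-Luc cells with stably integrated Gli1-driven firefly luciferase, 2,000 cells/well, compounds added after 4 hr. Incubated 24 hr at 37C, 5% CO2; luminescence read after 30 min with luciferase reagent at room temperature.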

[2] = qHTS assay to identify small molecule antagonists of the sonic hedgehog signaling (Shh) pathway (AID 1259369; calls by dose curve; further: nearly all actives have a fitted effect of over 45% in size; further: potency means the concentration at half of the fitted maximal effect)
In short: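 NIH/3T3-derived Gli1-Luc reporter cells plated 4 h, dosed with compound, then stimulated with conditioned medium for 24 h at 37 C. Firefly luciferase luminescence read after 30 min with detection reagent at room temperature.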

[3] = target: Estrogen receptor beta (Homo sapiens) (UniProt Q92731); assay: qHTS assay to identify small molecule agonists of the estrogen receptor beta (ER-beta) signaling pathway (AID 1259377; active means well fitted activation curve with a large enough effect in the signal ratio in the repeat runs, not every such curve was filed as active; the % refers to the signal ratio; further: potency means the concentration at half of the fitted maximal effect)
Sequence of Estrogen receptor beta (Homo sapiens) (Q92731 whole entry, looked up): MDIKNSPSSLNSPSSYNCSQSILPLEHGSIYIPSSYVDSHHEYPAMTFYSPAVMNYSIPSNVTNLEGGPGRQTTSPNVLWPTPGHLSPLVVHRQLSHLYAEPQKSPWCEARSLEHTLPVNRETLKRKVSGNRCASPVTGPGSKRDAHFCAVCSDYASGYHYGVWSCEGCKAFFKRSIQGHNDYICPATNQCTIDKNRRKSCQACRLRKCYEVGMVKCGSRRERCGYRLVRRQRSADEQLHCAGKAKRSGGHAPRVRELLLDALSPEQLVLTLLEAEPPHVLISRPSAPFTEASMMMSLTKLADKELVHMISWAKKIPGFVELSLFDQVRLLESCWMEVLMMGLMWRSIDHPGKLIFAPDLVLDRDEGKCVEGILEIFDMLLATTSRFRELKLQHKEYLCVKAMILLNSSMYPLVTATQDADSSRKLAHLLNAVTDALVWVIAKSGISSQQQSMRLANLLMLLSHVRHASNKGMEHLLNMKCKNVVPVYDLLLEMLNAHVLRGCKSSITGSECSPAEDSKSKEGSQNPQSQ
In short: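 Beta-lactamase reporter readout: fluorescence of LiveBLAzer B/G FRET substrate after 2 h at room temperature, following 16 h compound treatment of ER-beta-UAS-bla HEK293T cells at 37C in 2% charcoal-stripped FBS medium.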

[4] = qHTS assay to identify small molecule agonists of the androgen receptor (AR) signaling pathway in the presence of an antagonist - cell viability counter screen (AID 1259379); further: nearly all actives have a fitted effect of over 25% in size; further: potency means the concentration at half of the fitted maximal effect
In short: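 MDA-kb2 cells (MMTV-luciferase, AR/GR), 3,000/well, 5 h attachment, then 3.0 µM nilutamide (final) and compounds at 15 concentrations. Viability by CellTiter-Fluor fluorescence after 16 h at 37 °C, 0% CO2, in the reporter wells.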

[5] = qHTS assay to identify small molecule agonists of the estrogen receptor beta (ER-beta) signaling pathway - cell viability counter screen (AID 1259380); further: nearly all actives have a fitted effect of over 30% in size; further: potency means the concentration at half of the fitted maximal effect
In short: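 ER-beta-UAS-bla HEK293T cells in medium with 2% charcoal-stripped FBS, pre-incubated 6 hr, then treated 16 hr at 37C. Cytotoxicity read in the same wells by CellTiter-Glo luminescence after 30 min at room temperature.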

[6] = qHTS assay to identify small molecule antagonists of the estrogen receptor beta (ER-beta) signaling pathway - cell viability counter screen (AID 1259382); further: nearly all actives have a fitted effect of over 55% in size; further: potency means the concentration at half of the fitted maximal effect
In short: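 ER-beta-UAS-bla HEK293T cells in 2% charcoal-stripped FBS medium, treated with compound plus 1 nM 17-beta-estradiol for 16 h at 37C. Viability read by CellTiter-Glo luminescence after 30 min at room temperature in the same wells.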

[7] = qHTS assay to identify small molecule agonists or antagonists of the thyroid stimulating hormone receptor (TSHR) signaling pathway - wild type cell line counter screen (AID 1259384; calls by dose curve)
In short: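 Counter screen in untransfected Hek293: compounds (15-point titration, triplicate) plus phosphodiesterase inhibitor Ro20-1724 added after 18 h plating; 30 min RT. Intracellular cAMP via competitive d2/cryptate immunoassay, 1 h incubation.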

[8] = target: Thyrotropin receptor (Homo sapiens) (UniProt P16473); assay: qHTS assay to identify small molecule antagonists of the thyroid stimulating hormone receptor (TSHR) signaling pathway (AID 1259385; calls by dose curve; further: nearly all actives have a fitted effect of over 20% in size)
Sequence of Thyrotropin receptor (Homo sapiens) (P16473 whole entry, looked up): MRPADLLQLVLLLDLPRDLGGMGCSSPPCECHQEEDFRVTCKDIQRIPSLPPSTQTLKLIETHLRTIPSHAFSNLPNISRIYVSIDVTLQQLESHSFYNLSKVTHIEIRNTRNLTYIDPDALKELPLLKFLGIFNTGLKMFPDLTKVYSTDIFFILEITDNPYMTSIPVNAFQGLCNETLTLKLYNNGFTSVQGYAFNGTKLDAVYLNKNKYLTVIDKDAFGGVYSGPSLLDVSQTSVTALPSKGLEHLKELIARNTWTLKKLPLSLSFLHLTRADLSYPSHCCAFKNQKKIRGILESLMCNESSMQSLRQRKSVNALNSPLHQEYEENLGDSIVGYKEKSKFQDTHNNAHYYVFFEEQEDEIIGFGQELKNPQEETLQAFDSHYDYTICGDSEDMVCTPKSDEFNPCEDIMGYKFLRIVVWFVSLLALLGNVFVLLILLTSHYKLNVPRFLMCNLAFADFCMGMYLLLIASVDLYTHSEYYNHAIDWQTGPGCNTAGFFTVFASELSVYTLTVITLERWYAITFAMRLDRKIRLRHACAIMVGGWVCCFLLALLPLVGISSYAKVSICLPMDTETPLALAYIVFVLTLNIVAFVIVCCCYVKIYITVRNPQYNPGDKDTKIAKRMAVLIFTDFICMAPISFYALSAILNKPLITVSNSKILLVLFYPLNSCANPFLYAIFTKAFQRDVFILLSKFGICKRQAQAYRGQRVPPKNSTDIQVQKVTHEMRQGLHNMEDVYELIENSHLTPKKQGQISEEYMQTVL
In short: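 Antagonist mode: compound-treated TSHR-expressing HEK293 cells were stimulated with 1.5 ng/mL TSH (final) in presence of Ro20-1724 for 30 min at RT. HTRF cAMP detection after 1 h; each compound tested at 15 concentrations, triplicate.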

[9] = qHTS assay to identify small molecule agonists of the estrogen receptor alpha (ER-alpha) signaling pathway in the presence of an antagonist - cell viability counter screen (AID 1259386);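 further: cells exposed to compounds for 22 h at 37 °C before the viability read; nearly all actives have a fitted effect of over 30% in size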; further: potency means the concentration at half of the fitted maximal effect
In short: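 Cell viability in VM7Luc4E2 cells (endogenous full-length ER-alpha) measured by CellTiter-Fluor fluorescence in the same wells as the luciferase screen. Cells pre-cultured 5 days in charcoal-stripped serum, then treated 22 h with compounds at 15 concentrations plus 10.0nM ICI-182,780.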

[10] = target: Progesterone receptor (Homo sapiens) (UniProt P06401); assay: qHTS assay to identify small molecule agonists of the progesterone receptor (PR) signaling pathway (AID 1346784; calls by dose curve; further: nearly all actives have a fitted effect of over 30% in size)
Sequence of Progesterone receptor (Homo sapiens) (P06401 whole entry, looked up): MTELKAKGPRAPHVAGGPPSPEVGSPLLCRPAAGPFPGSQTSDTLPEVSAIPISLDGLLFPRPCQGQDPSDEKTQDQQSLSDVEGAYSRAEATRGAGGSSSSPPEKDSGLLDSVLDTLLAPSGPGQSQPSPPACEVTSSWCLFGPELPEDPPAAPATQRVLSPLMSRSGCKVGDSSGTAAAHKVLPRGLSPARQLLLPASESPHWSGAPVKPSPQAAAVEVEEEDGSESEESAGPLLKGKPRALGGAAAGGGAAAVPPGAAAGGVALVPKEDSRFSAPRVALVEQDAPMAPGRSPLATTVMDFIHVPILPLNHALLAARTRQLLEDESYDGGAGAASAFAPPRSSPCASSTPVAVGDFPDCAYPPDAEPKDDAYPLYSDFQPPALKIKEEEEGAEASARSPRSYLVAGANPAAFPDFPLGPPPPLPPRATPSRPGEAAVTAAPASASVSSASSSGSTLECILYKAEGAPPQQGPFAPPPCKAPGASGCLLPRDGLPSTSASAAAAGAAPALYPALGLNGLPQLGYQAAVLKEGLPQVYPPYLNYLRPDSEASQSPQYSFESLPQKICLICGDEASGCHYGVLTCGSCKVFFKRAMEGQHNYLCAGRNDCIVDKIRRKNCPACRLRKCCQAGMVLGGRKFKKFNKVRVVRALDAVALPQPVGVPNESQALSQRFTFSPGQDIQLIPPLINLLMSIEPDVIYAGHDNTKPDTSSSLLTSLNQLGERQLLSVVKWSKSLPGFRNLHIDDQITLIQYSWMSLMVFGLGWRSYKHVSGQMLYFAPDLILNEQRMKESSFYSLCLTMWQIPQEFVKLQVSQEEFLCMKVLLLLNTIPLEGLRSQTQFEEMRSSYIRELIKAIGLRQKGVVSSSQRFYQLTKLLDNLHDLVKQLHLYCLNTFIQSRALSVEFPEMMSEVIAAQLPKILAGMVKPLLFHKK
In short: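 HEK 293T PR-UAS-bla reporter cells, 2% charcoal-stripped FBS; 6 hr settle at 37C/5% CO2, compound (DMSO) 16 hr, LiveBLAzer B/G FRET substrate 2 hr RT, fluorescence intensity read.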

[11] = target: Progesterone receptor (Homo sapiens) (UniProt P06401); assay: qHTS assay to identify small molecule antagonists of the progesterone receptor (PR) signaling pathway (AID 1346795; active means well fitted inhibition curve with a large enough effect in the signal ratio in the repeat runs, not every such curve was filed as active; the % refers to the signal ratio; further: potency means the concentration at half of the fitted maximal effect)
In short: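 Beta-lactamase reporter, HEK293T PR-UAS-bla line; 2% charcoal-stripped FBS; 6 hr pre-incubation, 37C/5% CO2. Compound + R5020 1 nM final, 16 hr. LiveBLAzer B/G FRET substrate, 2 hr RT; fluorescence intensity read.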

[12] = qHTS assay to identify small molecule antagonists of the progesterone receptor (PR) signaling pathway - cell viability counter screen (AID 1346798); further: nearly all actives have a fitted effect of over 50% in size; further: potency means the concentration at half of the fitted maximal effect
In short: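 Luminescence readout (CellTiter-Glo, 30 min, RT) of viability in PR-UAS-bla HEK293T cells exposed to compound and R5020 agonist for 16 hr at 37C, 5% CO2; run in the same wells as the beta-lactamase reporter read.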

[13] = qHTS assay to identify small molecule agonists of the progesterone receptor (PR) signaling pathway - cell viability counter screen (AID 1346799; calls by dose curve; further: nearly all actives have a fitted effect of over 45% in size; further: potency means the concentration at half of the fitted maximal effect)
In short: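 HEK293T PR-UAS-bla, 3,000 cells/well, 2% charcoal-stripped FBS; 6 h settle, compound 16 h at 37C/5% CO2; LiveBLAzer 2 h RT, then CellTiter-Glo 30 min RT, luminescence read.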

[14] = qHTS assay to identify small molecule antagonists of the TGF-beta/Smad signaling pathway - cell viability counter screen (AID 1346824); further: nearly all actives have a fitted effect of over 50% in size
In short: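 Cytotoxicity counter-screen run in the same wells as the beta-lactamase Smad reporter read: CellTiter-Glo luminescence after 30 min at room temperature. HEK 293T SBE-bla cells had 5 hr compound exposure at 37 C with TGF-beta1 (0.25 ng/mL stock).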

[15] = qHTS assay to identify small molecule agonists of the TGF-beta/Smad signaling pathway - cell viability counter screen (AID 1346829); further: top concentration of the series differs between compounds; nearly all actives have a fitted effect of over 45% in size
In short: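 Here the cytotoxicity of library compounds is measured in SBE-bla HEK 293T cells treated for 5 hr, using CellTiter-Glo added to wells already read for the beta-lactamase reporter.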

[16] = target: Thyrotropin-releasing hormone receptor (Homo sapiens) (UniProt P34981); assay: qHTS assay to identify small molecule antagonists of the thyrotropin-releasing hormone receptor (TRHR) signaling pathway (AID 1346877; active means well fitted inhibition curve with a large enough effect in the repeat runs, not every such curve was filed as active; further: series mostly up to about 51 µM)
Sequence of Thyrotropin-releasing hormone receptor (Homo sapiens) (P34981 whole entry, looked up): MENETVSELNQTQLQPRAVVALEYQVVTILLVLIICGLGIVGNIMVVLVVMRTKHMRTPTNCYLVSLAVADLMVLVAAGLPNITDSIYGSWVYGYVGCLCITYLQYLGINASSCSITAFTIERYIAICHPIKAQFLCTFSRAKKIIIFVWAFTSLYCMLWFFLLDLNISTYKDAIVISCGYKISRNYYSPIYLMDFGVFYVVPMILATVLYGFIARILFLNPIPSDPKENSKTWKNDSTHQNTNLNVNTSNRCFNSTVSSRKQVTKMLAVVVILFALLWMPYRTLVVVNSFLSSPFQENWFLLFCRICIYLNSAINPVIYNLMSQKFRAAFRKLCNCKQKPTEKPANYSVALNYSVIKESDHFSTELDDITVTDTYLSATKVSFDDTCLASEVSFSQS
In short: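 TRHR-expressing HEK293 cells loaded with calcium dye for 2 h at 37 C; compounds pre-incubated 5 min at room temperature before TRH challenge at 1 nM final. Intracellular calcium fluorescence read kinetically for 3 min; 15 concentrations in triplicate.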

[17] = qHTS assay to identify small molecule agonists of the TGF-beta/Smad signaling pathway (AID 1346859; active means well fitted activation curve with a large enough effect in the signal ratio in the repeat runs, not every such curve was filed as active; the % refers to the signal ratio; further: series mostly up to about 77 µM)
In short: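 Read-out: fluorescence at 460 and 530 nm (405 nm excitation) after a 2 hr room-temperature incubation with beta-lactamase FRET substrate. SBE-bla HEK 293T cells had been treated with test compounds for 5 hr at 37 C.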

[18] = target: Estrogen receptor (Homo sapiens) (UniProt P03372); assay: qHTS assay to identify small molecule agonists of the estrogen receptor alpha (ER-alpha) signaling pathway in the presence of an antagonist (AID 1259383; calls by dose curve; further: nearly all actives have a fitted effect of over 15% in size; further: potency means the concentration at half of the fitted maximal effect; on activation: top concentration of the series differs between compounds)
Sequence of Estrogen receptor (Homo sapiens) (P03372 whole entry, looked up): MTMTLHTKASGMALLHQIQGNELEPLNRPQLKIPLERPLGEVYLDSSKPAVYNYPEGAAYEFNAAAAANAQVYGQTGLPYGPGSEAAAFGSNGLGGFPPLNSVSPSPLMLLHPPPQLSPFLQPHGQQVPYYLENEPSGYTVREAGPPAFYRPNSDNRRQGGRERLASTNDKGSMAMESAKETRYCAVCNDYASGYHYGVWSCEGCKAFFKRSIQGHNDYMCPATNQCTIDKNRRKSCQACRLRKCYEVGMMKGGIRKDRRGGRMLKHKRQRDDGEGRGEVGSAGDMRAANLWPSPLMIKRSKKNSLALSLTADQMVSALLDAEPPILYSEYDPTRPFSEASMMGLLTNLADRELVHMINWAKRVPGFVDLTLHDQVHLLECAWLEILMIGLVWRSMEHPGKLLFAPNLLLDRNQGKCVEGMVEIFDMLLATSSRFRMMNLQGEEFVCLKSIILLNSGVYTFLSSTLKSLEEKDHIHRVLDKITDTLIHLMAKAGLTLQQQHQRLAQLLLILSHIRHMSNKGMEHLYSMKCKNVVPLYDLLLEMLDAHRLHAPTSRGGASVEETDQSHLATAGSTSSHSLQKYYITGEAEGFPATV
In short: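 VM7Luc4E2 cells express endogenous full-length ER-alpha with an ERE-luciferase reporter and were hormone-deprived for 5 days. Compounds at 15 concentrations were added with 10.0nM ICI-182,780 for 22hr at 37C. Luminescence was read with ONE-Glo.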

SMILES | outcome [1] | Potency [2] | Potency [3] | Potency [4] | Potency [5] | Potency [6] | outcome [7] | outcome [8] | Potency [9] | Potency [10] | Potency [11] | Potency [12] | Potency [13] | Potency [14] | Potency [15] | outcome [16] | outcome [17] | Potency [18]
Cc1cc(O)c2c(c1)C(=O)c1cc(O)cc(O)c1C2=O | inactive | 34.4 µM (active) | 4.86 µM (active) | 26.7 µM (active) and 30.6 µM (active) | inactive | inactive | inactive | inactive | 15.4 µM (active) | inactive | 29.9 µM (active) and 27.3 µM (active) | inactive | inactive | inactive | inactive | inactive |  | 
Cc1cc(NS(=O)(=O)c2ccc(N)cc2)no1 | inactive | inactive | inactive | inactive | inactive | inactive | inactive |  | inactive | inactive | inactive | inactive | inactive | inactive | inactive |  | inactive | 
CCCCNC(N)=O | inactive | inactive | inactive | inactive | inactive | inactive |  |  | inactive | inactive | inactive | inactive | inactive | inactive | inactive | inactive | inactive | 
CCCCC(CC)COC(=O)CCCCCCCC(=O)OCC(CC)CCCC (stereo not drawn) | inactive | 15.4 µM (active) and inactive | inactive | 8.63 µM (active) and inactive | 15.4 µM (active) | 30.6 µM (active) and inactive | inactive | inactive | inactive | inactive | 8.63 µM (active) and inactive |  | 54.5 µM (active) and inactive | inactive | inactive | inactive | inactive | 
O=[N+]([O-])C(CO)(CO)CO | inactive | 0.151 µM (active) | inactive | inactive | inactive |  | inactive | inactive | inactive | inactive | inactive | inactive | inactive | inactive | inactive | inactive | inactive | inactive
C=C1C2CCC(C2)C1(C)C (stereo not drawn) | inactive | inactive | inactive | inactive | inactive |  | inactive | inactive | inactive | inactive | inactive | inactive | inactive | inactive | inactive | inactive | inactive | inactive
O=[N+]([O-])c1cccc(Cl)c1 | inactive | inactive | inactive | inactive | inactive | inactive | inactive | inactive | inactive | inactive | inactive | inactive | inactive | inactive | inactive | inactive | inactive | 67.4 µM (active) and inactive
C[C@@H](O)[C@H]1C(=O)N2C(C(=O)O)=C(S[C@@H]3CN[C@H](C(=O)N(C)C)C3)[C@H](C)[C@H]12 | inactive | inactive | inactive | inactive | inactive | inactive | inactive | inactive | inactive | inactive | inactive | inactive | inactive | inactive | inactive |  | inactive | 
O=C(c1cc(O)c(O)c(O)c1)c1ccc(O)c(O)c1O | inactive | 34.4 µM (active) and inactive | inactive | 27.3 µM (active) | inactive |  |  |  | 34.3 µM (active) and 30.6 µM (active) | inactive | inactive | inactive | inactive | inactive | inactive | inactive | inactive | inactive
ClC1=C(Cl)C(Cl)(Cl)C(Cl)=C1Cl | inactive | inactive | inactive | 43.3 µM (active) | inactive | inactive | inactive | inactive | inactive | inactive | inactive | inactive | inactive | inactive | inactive | inactive | inactive | inactive
CC1=C(/C=C/C(C)=C/C=C/C(C)=C/CO)C(C)(C)CCC1 | inactive | 15.5 µM (active) | inactive | inactive | inactive | inactive | inactive | inactive | inactive | inactive | inactive | inactive | inactive | inactive | inactive | inactive | inactive | inactive
C=C(C)C(=O)OCCCCCCCCCCCC | inactive | inactive | inactive | inactive | inactive | inactive | inactive | inactive | inactive | inactive | inactive | inactive | inactive | inactive | inactive | inactive | inactive | inactive
S=c1nc[nH]c2nc[nH]c12 | inactive | inactive | inactive | inactive | 7.51 µM (active) and 3.35 µM (active) |  | inactive | inactive | inactive | inactive |  | 8.41 µM (active) | 4.74 µM (active) and 11.9 µM (active) |  |  | inactive | inactive | inactive
CC(C)(C)C(=O)C1C(=O)c2ccccc2C1=O | inactive | 68.6 µM (active) | inactive | 60.5 µM (active) | inactive | inactive | inactive | inactive | 60.5 µM (active) and 61.1 µM (active) | inactive | inactive | inactive | inactive | inactive | inactive |  | inactive | inactive
NC(=O)/N=N/C(N)=O | inactive | inactive | inactive | inactive | inactive | inactive |  |  | inactive | inactive | inactive | inactive | inactive | inactive | inactive | inactive | inactive | inactive
OCC#CCO | inactive | inactive | inactive | inactive | inactive | inactive | inactive | inactive | inactive | inactive | inactive | inactive | inactive | inactive | inactive | inactive | inactive | 

From PubChem BioAssay (Tox21)
